Rows were chosen to be rich in hits. Some 19% of all compounds tested hit in one or more screens of this group.
IL1B secr inh = blocks inflammasome-driven IL-1 beta release; THP-1 LPS/ATP IL-1B secretion, AlphaLISA, 16 h; active compounds read low; activity change, % at 57.5 µM; 360,000 tested, 4.7% active; in the data active means activity change below about -50%; inconclusive means mostly about -30% to -49%
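THP-1 cells pretreated 1 hr with compounds (up to 57.5 uM final), then stimulated with LPS (250 ng/mL final) plus ATP (1.25 mM final); secreted IL-1B measured by AlphaLISA after 16 hr, decreased signal indicating inhibition.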
TDP1 cell CPT = DT40-hTDP1 cell growth loss with CPT | chicken DT40 Tdp1-/-;hTDP1 cells + 20 nM CPT, ATP luminescence, 48 h | Potency, µM (series often up to 46.2 µM), for inactives: at the highest dose activity change, negative = growth inhibition, actives largely listed as inhibitors | 420,000 tested, 12% active | AID 686979; further: potency means the concentration at half of the fitted maximal effect; nearly all actives have a fitted effect of over 55% in size
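Cell growth measured by CellTiter-Glo luminescence after a minimum 48 h, 37 C compound exposure with 20 nM CPT in Tdp1-knockout DT40 cells stably expressing hTDP1, seeded 400/well; qHTS titration format.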
HT1080NT lethal = kills 2HG-producing HT-1080-NT fibrosarcoma cells | HT-1080-NT fibrosarcoma viability, CellTiter-Glo ATP luminescence, 48 h | Potency, µM (top dose mostly 46.1 µM), for the others: top-dose activity, negative = less viability, most hits filed as cytotoxic | 360,000 tested, 1.6% active | AID 686970;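 further: NT is the 2HG producing partner of a matched IDH1 knockdown line; potency means the concentration at half of the fitted maximal effect; 0% = DMSO-treated cells and -100% = media-only wells without cells; nearly all actives have a fitted effect of over 55% in size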
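Toxicity toward the 2HG-producing NT line was scored as %Activity, normalised to DMSO and no-cell wells, from CellTiter-Glo luminescence after 48 hours' treatment.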
ELG1 repair inh = blocks ELG1-dependent DNA repair in HEK293T cells; AID 504467; Potency, µM (doses to about 46.1 µM), inactives show at the highest dose activity change, negative = inhibition, most hits filed as inhibitors; 330,000 tested, 2.3% active; HEK293T ELG1-luciferase reporter, luminescence, 16 h; DNA damage induced by 5-fluorouridine; further: potency means the concentration at half of the fitted maximal effect; nearly all actives have a fitted effect of over 55% in size
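Reporter activity after DNA damage by 5-fluorouridine is monitored. Compound-treated cells incubate 16 hr at 37 °C, then ONE-Glo is added for 30 min before luminescence reading.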
TDP1 cell noCPT = qHTS for Inhibitors of human tyrosyl-DNA phosphodiesterase 1 (TDP1): qHTS in cells in absence of CPT | DT40 Tdp1-/- hTDP1 cells, no CPT, ATP luminescence, 48 h | Potency, µM (series often up to 46.2 µM), without a hit: at the top dose activity change, negative = growth inhibition, actives largely listed as inhibitors | 420,000 tested, 15% active | AID 686978, 2013; further: potency means the concentration at half of the fitted maximal effect; nearly all actives have a fitted effect of over 55% in size
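Readout: luminescence from CellTiter-Glo after 30 min in the dark at RT. Cells: DT40 Tdp1-/- with stable hTDP1, 400/well. Exposure: compounds alone, ≥48 hr, 37 °C.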
HT1080 IDH1KD tx = kills HT-1080 cells with IDH1 knockdown | HT-1080 IDH1 knockdown viability, ATP luminescence, 48 h | Potency, µM (top dose mostly 46.1 µM), for the others: top-dose activity, negative = toxicity, most hits filed as cytotoxic | 360,000 tested, 2% active | AID 686971;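 further: potency means the concentration at half of the fitted maximal effect; 0% = DMSO wells and -100% = cell-free medium wells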
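Luminescent ATP read-out (CellTiter-Glo, 10 min at room temperature) after 48 h compound exposure at 37 °C gave viability of IDH1-knockdown HT-1080 cells. Activity was normalised to DMSO and cell-free wells, then fitted as concentration-response curves.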
* hit, by the source's call; [ ] = another dose, or the depositor's remark. Unless noted, the call rests on the fitted dose curve; in most records, active means well fitted curve in the direction sought with a large enough effect; inconclusive means small, poorly fitted or top-dose-only effect, or another doubt; inactive means no such curve, though single readings can be large; an effect the other way counts as inactive or inconclusive. Unless noted, on the % scale 0 is the no-effect control and ±100 the full control effect.

For Cc1cccc(N(C(=O)CNC(=O)c2ccco2)C(C(=O)NCC2CCCO2)c2ccccc2)c1 (stereo not drawn) the results were IL1B secr inh -1, TDP1 cell CPT -3%, HT1080NT lethal 0%, ELG1 repair inh -17%, TDP1 cell noCPT -27% and HT1080 IDH1KD tx 12%.
`CC(Oc1cccc(Cl)c1)C(=O)Nc1ccccc1N1CCCCC1` (stereo not drawn) gave IL1B secr inh 11, TDP1 cell CPT 3%, HT1080NT lethal 4%, ELG1 repair inh 16%, TDP1 cell noCPT -9% and HT1080 IDH1KD tx -1%.
`CC(C)c1nc2c(c(=O)c3ccccc3n2C)c(=O)n1-c1ccc(F)cc1` gave IL1B secr inh 41, TDP1 cell CPT 15µM*, HT1080NT lethal 0%, ELG1 repair inh 0%, TDP1 cell noCPT 12µM* and HT1080 IDH1KD tx -4%.
For O=C(COC(=O)[C@@H]1CC(O)CN1S(=O)(=O)c1ccc(Cl)cc1)NC(=O)NCc1ccccc1 (stereo partly drawn) the results were IL1B secr inh 2, TDP1 cell CPT -2%, HT1080NT lethal 5%, ELG1 repair inh -2%, TDP1 cell noCPT 5% and HT1080 IDH1KD tx -1%.
COc1cccc(-c2nc(NC3CCCC3)c3ccccc3n2)c1O was read as IL1B secr inh 0, TDP1 cell CPT inconclusive, HT1080NT lethal inconclusive, ELG1 repair inh 23µM*, TDP1 cell noCPT 18µM* and HT1080 IDH1KD tx inconclusive.
Screening C/C=C(/C(=C/C)c1ccc(O)cc1)c1ccc(O)cc1 returned IL1B secr inh 35, TDP1 cell CPT inconclusive, HT1080NT lethal 20%, ELG1 repair inh -15%, TDP1 cell noCPT inconclusive and HT1080 IDH1KD tx 11%.
CC1CN(CC(=O)Nc2ccccc2Sc2ccccc2)CC(C)O1 (stereo not drawn) was read as IL1B secr inh 0, TDP1 cell CPT 23µM*, HT1080NT lethal -1%, ELG1 repair inh inconclusive, TDP1 cell noCPT 23µM* and HT1080 IDH1KD tx -7%.
For O=[N+]([O-])c1ccc(Cl)c(/C=N/n2c(COc3ccccc3)n[nH]c2=S)c1 the results were IL1B secr inh -8, TDP1 cell CPT 18µM*, HT1080NT lethal inconclusive, ELG1 repair inh -15%, TDP1 cell noCPT 21µM* and HT1080 IDH1KD tx -11%.
COCCn1c(SCC(=O)c2c[nH]c3ccccc23)nnc1-c1ccncc1 was read as IL1B secr inh 33, TDP1 cell CPT 15%, HT1080NT lethal -7%, ELG1 repair inh 0%, TDP1 cell noCPT -3% and HT1080 IDH1KD tx 0%.
COc1ccc(-c2cnc3c(NC=O)cc(-c4ccc(S(C)(=O)=O)cc4)cn23)cc1OC was read as IL1B secr inh -19, TDP1 cell CPT 2.9µM*, HT1080NT lethal inconclusive, TDP1 cell noCPT 2.9µM* and HT1080 IDH1KD tx inconclusive.
O=C(CCc1ccccc1)Nc1ccc(F)c([N+](=O)[O-])c1 was read as IL1B secr inh -94*, TDP1 cell CPT -9%, HT1080NT lethal -16%, ELG1 repair inh -6%, TDP1 cell noCPT -23% and HT1080 IDH1KD tx -1%.
`CN1CCN(NC(=O)c2cc(-c3ccc(Cl)s3)nc3ccccc23)CC1` gave IL1B secr inh -3, TDP1 cell CPT inconclusive, HT1080NT lethal -15%, ELG1 repair inh inconclusive, TDP1 cell noCPT 15µM* and HT1080 IDH1KD tx -8%.
C[C@H](c1ccccc1)N1C[C@H](COCc2ccccc2)Oc2cc(N3CC[C@@H](O)C3)ccc2S1(=O)=O was read as IL1B secr inh 6, TDP1 cell CPT inconclusive, HT1080NT lethal inconclusive, TDP1 cell noCPT inconclusive and HT1080 IDH1KD tx inconclusive.
For Cc1ccc(NC(=O)c2c(C)oc3ccc(O)c(CN4CCN(Cc5ccccc5)CC4)c23)cc1 the results were TDP1 cell CPT 21µM* and TDP1 cell noCPT -86%.
For O=C(COC(=O)c1ccc[nH]c1=O)NCC12CC3CC(CC(C3)C1)C2 the results were IL1B secr inh 20, TDP1 cell CPT -15%, HT1080NT lethal 0%, ELG1 repair inh inconclusive, TDP1 cell noCPT 5% and HT1080 IDH1KD tx -3%.
`COc1ccc(CNS(=O)(=O)c2ccc(Br)s2)cc1` gave IL1B secr inh 2, TDP1 cell CPT 3%, HT1080NT lethal -17%, ELG1 repair inh 6%, TDP1 cell noCPT inconclusive and HT1080 IDH1KD tx -6%.
`COc1ccc(C(=O)N2CCC[C@@]3(CCN(Cc4ccccc4OC)C3)C2)cc1` gave TDP1 cell CPT 3% and TDP1 cell noCPT inconclusive.
`O=C(NCCc1csc(-c2cccnc2)n1)c1ccc(Br)o1` gave IL1B secr inh -7, TDP1 cell CPT inconclusive, HT1080NT lethal 2%, ELG1 repair inh 12µM*, TDP1 cell noCPT 18µM* and HT1080 IDH1KD tx 0%.
`OC1(c2ccc(OC(F)F)cc2)CSC(=Nc2cccnc2)N1C1CC1` (stereo not drawn) gave IL1B secr inh inconclusive, TDP1 cell CPT 21µM*, HT1080NT lethal -12%, ELG1 repair inh inconclusive, TDP1 cell noCPT 16µM* and HT1080 IDH1KD tx inconclusive.
`O=C(Cc1ccccc1)NCCc1c[nH]c2ccccc12` gave IL1B secr inh 0, TDP1 cell CPT -22%, HT1080NT lethal 12%, ELG1 repair inh -5%, TDP1 cell noCPT 0% and HT1080 IDH1KD tx 18%.
For O=C(NCc1ccccc1)c1cc(C2CCCCN2C(=O)c2cccs2)on1 (stereo not drawn) the results were IL1B secr inh -16, TDP1 cell CPT 18µM*, HT1080NT lethal -4%, TDP1 cell noCPT inconclusive and HT1080 IDH1KD tx 0%.
`CCOC(=O)[C@]12CCC=C1N(Cc1ccccc1)C(=O)[C@H](CC(=O)NCCCN1CCCC1=O)C2` gave IL1B secr inh 20, TDP1 cell CPT -10%, HT1080NT lethal 23%, TDP1 cell noCPT 1% and HT1080 IDH1KD tx 17%.
O=C(O)/C=C/C(=O)Nc1cccc2c1-c1ccccc1C2=O was read as IL1B secr inh 16, TDP1 cell CPT inconclusive, HT1080NT lethal inconclusive, TDP1 cell noCPT inconclusive and HT1080 IDH1KD tx inconclusive.
For O=C(O)/C=C/C(=O)Nc1cccnc1 the results were IL1B secr inh 19, TDP1 cell CPT 6%, HT1080NT lethal inconclusive, ELG1 repair inh 2%, TDP1 cell noCPT -2% and HT1080 IDH1KD tx 19%.
`Fc1ccc(F)c(Nc2c3c(nc4ccc(Cl)cc24)CCC3)c1` gave TDP1 cell CPT 16µM* and TDP1 cell noCPT inconclusive.
O=C1OCCN1C(=O)[C@H]1[C@H](c2ccc([N+](=O)[O-])cc2)C(c2ccc(F)cc2)=NN1c1ccc(Br)cc1 was read as IL1B secr inh inconclusive, TDP1 cell CPT inconclusive, HT1080NT lethal -19%, ELG1 repair inh inconclusive, TDP1 cell noCPT 15µM* and HT1080 IDH1KD tx inconclusive.

From PubChem
